The nature of assay [1]: compounds binding Alexa647 anti-His antibody – biochemical, small-molecule microarray, 635 nm fluorescence, artefact control for SMM control protein annotation, primary screen (AID 1128).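 Further: score merges feature fluorescence with signal-to-noise for each printed compound spot.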 Conditions: higher = more signal.
Assay [2] deals with Human papillomavirus type 1a E7 protein (residues 1-88). Briefly: HPV1a E7 small-molecule binders, primary screen, biochemical, small-molecule microarray, residues 1-88, 635 nm (AID 1129). Conditions: small-molecule microarray binding, fluorescence 635 nm; higher = more signal.
Assay [3] addresses Focal adhesion kinase 1 (Homo sapiens) (UniProt Q05397). Description: PTK2 protein binding on printed compound slides – biochemical, small-molecule microarray, 635/667 nm fluorescence, BSA, DTT, primary screen (AID 1130).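 Further: composite of spot emission at 667 nm and signal to noise over triplicate slides.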 Conditions: 635 nm fluorescence, higher = more signal.
In assay [4] the test system is Fibrinogen (Alexa647-labelled). Briefly: Alexa647-fibrinogen binding to printed small molecules – biochemical, small-molecule microarray, 635/667 nm fluorescence, artefact control for SMM control-protein annotation, profiling panel (AID 1131).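 Further: z-score merges 667 nm fluorescence with per-spot signal-to-noise over triplicate slides.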 Particulars: fibrinogen-A647 binding fluorescence, higher = more signal.
For assay [5], the target named is Follistatin (Homo sapiens) (UniProt P19883). Briefly: FST protein binding to printed compounds – biochemical, small-molecule microarray, 635/667 nm fluorescence, primary screen (AID 1132). Conditions: 635 nm fluorescence, higher = more signal.
Assay [6] has as its target Fibroblast growth factor 2 (Homo sapiens) (UniProt P09038). Briefly: basic fibroblast growth factor binding to printed compounds – biochemical, small-molecule microarray, 635/667 nm fluorescence, primary screen (AID 1133). Conditions: FGF2, fluorescence 635/667, higher = more signal.
Assay [7] can be described thus: JC-1 mitochondrial potential readout, lung cancer cells – cell-based, A549, JC-1 fluorescence, basal, 24 h, 100 nL, profiling panel (AID 1138).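 Further: A549 lung adenocarcinoma cells under basal conditions with no added stimulus; test concentration not given here.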 Particulars: higher = more signal.
A further assay has as its system Lefty1. Briefly: Lefty1 protein binding to printed compounds – biochemical, small-molecule microarray, 635/667 nm fluorescence, primary screen (AID 1139). Particulars: fluorescence 635/667, higher = more signal.
Assay [8] has as its system wheat germ agglutinin (Triticum aestivum), Alexa647-labelled. Briefly: Alexa647-WGA lectin binding to printed small molecules – biochemical, small-molecule microarray, 635/667 nm fluorescence, artefact control for SMM control-protein annotation, profiling panel (AID 1140).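 Further: score merges 667 nm feature emission with signal to noise over triplicate slides.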 Conditions: WGA-A647 binding, 635 nm fluorescence, higher = more signal.
Assay [9] has as its target Luciferin 4-monooxygenase (Photinus pyralis) (UniProt P08659). Briefly: inhibition of purified Photinus pyralis luciferase – biochemical, luminescence, purified enzyme, 2006 set, primary screen (AID 1141).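 Further: cell-free assay with purified firefly luciferase at 100 ng per well in PBS; test concentration not given here.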 Conditions: purified firefly luciferase, SteadyGlo luminescence, 30 min; higher = more signal, called active from +8 up or from −8 down.
Assay [10] concerns Wnt5a (protein binding on small-molecule microarray). Description: small molecules binding Wnt5a protein – biophysical, small-molecule microarray, 635/667 nm fluorescence, primary screen (AID 1142).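 Further: fluorescence read at 667 nm with signal to noise per printed feature.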 Particulars: 635 nm fluorescence, higher = more signal.
Assay [11] is described as follows: ATP-based viability of Huh7 replicon cells – cell-based, CellTiter-Glo luminescence, basal, 48 h, cytotoxicity control for HCV replication inhibitor project, primary screen (AID 1143).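 Further: Huh7 hepatoma cells carrying a hepatitis C replication reporter with no stimulus; test concentration not given here.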 Particulars: higher = more signal, called active from +8 up or from −8 down.
Assay [12] in a line: Pseudomonas biofilm growth suppression – PAO1 strain, BacTiter-Glo luminescence, LB-PBS, primary screen (AID 1144). Conditions: P. aeruginosa PAO1 biofilm, 12 h, higher = more signal.
Assay [13] in a line: basal CRE-LacZ reporter activity in PC12 – cell-based, unstimulated, primary screen (AID 1145). Particulars: no forskolin, luminescence, 4.5 h, higher = more signal, called active from +8 up or from −8 down.
Assay [14] can be described thus: forskolin-driven CRE-LacZ activity in PC12 – cell-based, CRE-LacZ reporter, forskolin-stimulated, primary screen (AID 1146).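 Further: PC12 cells with 6xCRE LacZ reporter stimulated by forskolin 10 µM; beta-galactosidase reporter signal reflecting CREB driven transcription.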 Particulars: luminescence, 4.5 h, higher = more signal, called active from +8 up or from −8 down.
Assay [15] concerns the target Streptavidin (Streptomyces avidinii) (UniProt P22629). Description: compounds binding control protein streptavidin – biophysical, small-molecule microarray, 635/667 nm fluorescence, artefact control for SMM compound annotation, primary screen (AID 1147).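 Further: signal reflects streptavidin binding to arrayed compounds as a control protein.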 Conditions: higher = more signal.
Assay [16] in a line: probe aInhba binding on compound microarray – biochemical, small-molecule microarray, 635/667 nm fluorescence, primary screen (AID 1148).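 Further: score merges 667nm spot fluorescence with signal-to-noise for antibody binding to printed compounds.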 Conditions: higher = more signal.
Assay [17] deals with Torsin-1A (Homo sapiens) (UniProt O14656). Description: TOR1A wild-type binding on microarray – cell lysate, small-molecule microarray, lysate, 635/667 nm, primary screen (AID 1149). Particulars: COS7 hTOR1A-WT lysate, 635 nm fluorescence, higher = more signal.
The target is the same in assay [18]. Briefly: torsin A mutant lysate binding on microarrays – cell lysate, small-molecule microarray, COS7 lysate, 635/667 nm fluorescence, primary screen (AID 1150).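 Further: score pools 667 nm emission and signal to noise measuring lysate protein binding.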 Conditions: COS7 hTOR1A mutant lysate, 635 nm fluorescence, higher = more signal.
In assay [19] the test system is Sonic hedgehog protein (Shh). Description: Sonic hedgehog microarray binding compounds – biochemical, small-molecule microarray, 635/667 nm fluorescence, primary screen (AID 1151).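 Further: Shh protein binding to compounds spotted on small-molecule microarray slides; score combines spot fluorescence intensity with signal-to-noise across triplicate slides.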 Conditions: 635 nm fluorescence, higher = more signal.

Values joined by “and” are separate entries in the source; they are usually repeats but may differ in a detail not shown here. Identical values can stand only once. Active and inactive are the calls of the source. Unless noted, how the calls were made is not given here.

Sequence of Follistatin (Homo sapiens) (P19883 whole entry, looked up): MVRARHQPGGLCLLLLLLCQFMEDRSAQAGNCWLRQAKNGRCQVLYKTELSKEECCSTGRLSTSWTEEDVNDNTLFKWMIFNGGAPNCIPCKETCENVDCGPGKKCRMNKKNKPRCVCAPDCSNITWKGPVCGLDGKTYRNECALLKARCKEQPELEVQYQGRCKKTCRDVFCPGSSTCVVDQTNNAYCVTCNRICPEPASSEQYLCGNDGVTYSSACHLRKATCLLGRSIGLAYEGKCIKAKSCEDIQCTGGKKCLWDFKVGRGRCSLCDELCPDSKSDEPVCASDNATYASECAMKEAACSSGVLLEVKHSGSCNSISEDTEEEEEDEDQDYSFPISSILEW
Sequence of Focal adhesion kinase 1 (Homo sapiens) (Q05397 whole entry, looked up): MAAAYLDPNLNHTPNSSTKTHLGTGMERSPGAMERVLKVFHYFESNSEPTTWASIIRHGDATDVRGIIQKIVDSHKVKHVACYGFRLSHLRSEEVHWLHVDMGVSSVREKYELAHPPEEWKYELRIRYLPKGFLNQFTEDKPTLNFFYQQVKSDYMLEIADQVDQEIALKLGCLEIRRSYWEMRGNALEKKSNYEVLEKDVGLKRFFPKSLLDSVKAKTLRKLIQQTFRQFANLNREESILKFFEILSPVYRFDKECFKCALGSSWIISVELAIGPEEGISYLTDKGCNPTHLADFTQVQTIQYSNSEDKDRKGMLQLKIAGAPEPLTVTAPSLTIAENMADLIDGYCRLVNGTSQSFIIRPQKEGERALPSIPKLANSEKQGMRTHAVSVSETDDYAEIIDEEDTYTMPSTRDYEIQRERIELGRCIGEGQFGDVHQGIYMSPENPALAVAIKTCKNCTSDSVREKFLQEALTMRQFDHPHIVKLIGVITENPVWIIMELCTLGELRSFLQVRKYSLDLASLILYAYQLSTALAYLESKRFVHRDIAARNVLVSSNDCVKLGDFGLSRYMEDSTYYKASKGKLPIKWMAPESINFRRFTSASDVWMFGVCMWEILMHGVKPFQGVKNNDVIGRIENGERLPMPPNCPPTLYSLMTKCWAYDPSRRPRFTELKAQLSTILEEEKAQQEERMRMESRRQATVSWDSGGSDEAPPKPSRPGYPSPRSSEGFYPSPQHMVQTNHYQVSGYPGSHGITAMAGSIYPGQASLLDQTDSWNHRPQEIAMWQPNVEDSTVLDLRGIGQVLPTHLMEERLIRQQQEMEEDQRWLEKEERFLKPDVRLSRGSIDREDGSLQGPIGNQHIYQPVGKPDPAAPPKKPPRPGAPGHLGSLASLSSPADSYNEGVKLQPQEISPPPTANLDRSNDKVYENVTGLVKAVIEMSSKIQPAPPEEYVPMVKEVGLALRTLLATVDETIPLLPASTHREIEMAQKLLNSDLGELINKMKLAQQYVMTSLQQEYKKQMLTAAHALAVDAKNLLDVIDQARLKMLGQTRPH
Sequence of Torsin-1A (Homo sapiens) (O14656 whole entry, looked up): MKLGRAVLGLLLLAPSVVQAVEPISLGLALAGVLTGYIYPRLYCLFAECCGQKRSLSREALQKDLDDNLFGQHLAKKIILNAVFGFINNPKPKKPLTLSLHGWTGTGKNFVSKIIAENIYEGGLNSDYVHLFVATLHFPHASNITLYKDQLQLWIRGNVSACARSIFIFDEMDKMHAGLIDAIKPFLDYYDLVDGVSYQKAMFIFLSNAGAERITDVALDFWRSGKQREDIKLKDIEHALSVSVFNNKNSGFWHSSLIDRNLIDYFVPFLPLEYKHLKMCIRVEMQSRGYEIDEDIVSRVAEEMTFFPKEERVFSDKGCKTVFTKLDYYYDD
Sequence of Streptavidin (Streptomyces avidinii) (P22629 whole entry, looked up): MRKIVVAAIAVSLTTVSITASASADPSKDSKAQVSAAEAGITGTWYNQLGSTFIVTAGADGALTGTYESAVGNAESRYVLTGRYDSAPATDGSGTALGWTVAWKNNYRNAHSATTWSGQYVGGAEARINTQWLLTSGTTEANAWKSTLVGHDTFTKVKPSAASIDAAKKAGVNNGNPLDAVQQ
Sequence of Luciferin 4-monooxygenase (Photinus pyralis) (P08659 whole entry, looked up): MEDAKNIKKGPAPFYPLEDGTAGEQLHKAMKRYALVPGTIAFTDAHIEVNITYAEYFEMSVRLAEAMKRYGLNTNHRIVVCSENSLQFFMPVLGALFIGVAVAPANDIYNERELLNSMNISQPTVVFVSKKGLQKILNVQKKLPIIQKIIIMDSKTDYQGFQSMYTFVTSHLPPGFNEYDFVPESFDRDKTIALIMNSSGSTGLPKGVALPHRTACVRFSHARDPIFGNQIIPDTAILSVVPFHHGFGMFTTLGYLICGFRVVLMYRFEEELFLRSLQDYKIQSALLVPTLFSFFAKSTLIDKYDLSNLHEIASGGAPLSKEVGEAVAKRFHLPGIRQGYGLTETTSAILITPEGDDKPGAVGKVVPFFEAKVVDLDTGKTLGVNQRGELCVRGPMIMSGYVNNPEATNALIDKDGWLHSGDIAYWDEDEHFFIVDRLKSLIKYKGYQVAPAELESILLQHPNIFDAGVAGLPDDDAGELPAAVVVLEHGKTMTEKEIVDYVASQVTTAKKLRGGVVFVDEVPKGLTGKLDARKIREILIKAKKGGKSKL
Sequence of Fibroblast growth factor 2 (Homo sapiens) (P09038 whole entry, looked up): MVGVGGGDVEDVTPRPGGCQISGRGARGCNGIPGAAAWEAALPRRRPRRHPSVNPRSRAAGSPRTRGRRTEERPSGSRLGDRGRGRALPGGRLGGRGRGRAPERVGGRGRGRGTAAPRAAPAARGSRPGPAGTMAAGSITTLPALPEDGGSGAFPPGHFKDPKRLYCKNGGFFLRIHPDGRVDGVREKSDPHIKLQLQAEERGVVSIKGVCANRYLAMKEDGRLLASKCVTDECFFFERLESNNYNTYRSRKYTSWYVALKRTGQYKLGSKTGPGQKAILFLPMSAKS

Regarding `CC(CO)N1C(=O)[C@@H]2C3C(=O)OCCC=C[C@H]3OC23C=CCN(c2ccc4ccccc4c2)C(=O)[C@@H]13` (stereo not given in full), the composite z-score in assay [1] is 0.62 and 1.59; in assay [2], -0.203 and -0.362; in [3] it was -0.192 and 0.525; in assay [4], -0.986 and -1.18; in assay [5], -0.0475 and -0.0413; in assay [6], -1.53 and -0.879. Also, the composite z-score is -0.0302 and -0.337 in the assay with Lefty1; -0.388 and 0.771 in assay [8]; -0.758 and -0.416 in assay [10]; -0.809 and -0.937 in assay [15]; -0.0933 and -0.584 in assay [16]; -1.95 and -1.75 with Torsin-1A (Homo sapiens) [17]. Further, the composite z-score in the assay with Torsin-1A (Homo sapiens) [18] was -1.23 and -1.14; in [19], 0.0707 and -0.262. Besides, the z-score in assay [7] is 0.638 and 0.972; in assay [9] it was -0.618 (inactive) and -0.657 (inactive); in assay [11] it was 0.0425 (inactive) and 0.0276 (inactive); in assay [12], 0.87 (inactive) and 1.11 (inactive); in [13], 0.199 (inactive) and 0.756 (inactive); in assay [14] it was -0.345 (inactive) and 0.0714 (inactive).

For `C=CCN(Cc1ccccc1)C(=O)C(c1cccs1)N(C(=O)/C=C\C(=O)O)c1c(Cl)cccc1CO` (stereo not given), the composite z-score in assay [1] was -0.815 and -1.36; in [2] it was -0.562 and -1.54; in assay [3], -0.675 and -0.0599; in assay [4] it was -2.79 and -3.53; in assay [5], -1.74 and -2.71; in assay [6] it was -2.4 and -1.88. Further, the composite z-score in the assay on Lefty1 was -1.51 and -1.93; in assay [8] it was -0.482 and -1.57; in assay [10], -0.835 and -0.796; in [15], -1.7 and -1.08; in assay [16] it was -0.154 and -0.176; with Torsin-1A (Homo sapiens) [17], -2.82 and -2.49. Also, the composite z-score in the assay with Torsin-1A (Homo sapiens) [18] was 0.702 and -1.72; in [19], -0.877 and -0.78. Further, the z-score is -0.321 and -0.229 in assay [7]; 1.02 (inactive) and 0.077 (inactive) in [9]; -0.109 (inactive) and 0.446 (inactive) in assay [11]; -1.78 (inactive) and 0.911 (inactive) in assay [12]; -1.44 (inactive) and 0.191 (inactive) in [13]; -0.418 (inactive) and -0.107 (inactive) in assay [14].

Turning to `COC(=O)CC=C[C@@H](C)[C@@H](CO)NS(=O)(=O)c1ccc(C)cc1`, the composite z-score in assay [1] was 0.929 and 0.293; in [2], 0.298 and 0.512; in assay [3] it was 0.0223 and -0.111; in assay [4], -0.223 and 0.225; in [5], 0.523 and 0.791; in assay [6] it was 0.646 and 0.574. The composite z-score with Lefty1 was 0.648 and 0.88; in [8] it was -0.22 and 0.117; in assay [10], 0.234 and 0.125; in assay [15], -0.183 and 0.469; in assay [16] it was -0.05 and 0.0248; in the assay with Torsin-1A (Homo sapiens) [17], 0.448 and 0.478. In addition, the composite z-score was 0.32 and 1.08 in the assay with Torsin-1A (Homo sapiens) [18]; 0.759 and 1.44 in assay [19]. Further, the z-score in assay [7] was -0.145 and 0.884; in assay [9] it was 0.0494 (inactive) and -0.803 (inactive); in [11] it was 0.577 (inactive) and -0.18 (inactive); in [12], 0.773 (inactive) and -0.379 (inactive); in assay [13] it was 1.1 (inactive) and 0.288 (inactive); in assay [14], -0.196 (inactive) and -0.693 (inactive).

With `C=CCN(CCCCC)C(=O)C(c1cccs1)N(C(=O)/C=C\C(=O)O)c1ccc(CCO)cc1` (stereo not given), the composite z-score in [1] is -0.206 and -1.12; in [2] it was -0.502 and -0.625; in [3], -0.279 and -0.0021; in [4], -1.39 and -1.21; in [5], -1.43 and -0.996; in assay [6] it was -1.54 and -1.4. The composite z-score with Lefty1 is -1.07 and -1.27; in assay [8], -0.573 and -0.325; in [10], -0.909 and -0.947; in [15], -1.72 and -1.16; in [16], -0.331 and -0.0021; with Torsin-1A (Homo sapiens) [17], -2.38 and -1.69. Further, the composite z-score in the assay with Torsin-1A (Homo sapiens) [18] is -1.96 and -1.51; in assay [19], -0.975 and -0.587. In addition, the z-score in [7] is 0.868 and 0.897; in assay [9], -1.24 (inactive) and -0.887 (inactive); in [11], 0.162 (inactive) and 0.193 (inactive); in [12] it was 0.0224 (inactive) and -0.188 (inactive); in assay [13] it was 0.459 (inactive) and 0.597 (inactive); in [14] it was -0.343 (inactive) and -0.244 (inactive).

(Values after PubChem BioAssay.)
